From PubChem BioAssay
Values joined by “and” are separate entries in the source; they are usually repeats but may differ in a detail not shown here. Equal values may be shown once. For part of these data: Potency and affinity values are given separately. Where a structure was tested more than once in an assay, its records may differ in their call. Active and inactive are the calls of the source. Entries that show only a call come without a potency. Unless noted, how the calls were made is not given here.

Experiments:
[1] = antimalarial activity against Dd2 strain (AID 2302;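 active means growth inhibition above 50% at the single 2 µM test dose, taken to imply half-maximal potency below 2 µM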); details: P. falciparum Dd2 in RBCs, LDH growth readout, 72 h; at 2 µM; stronger effect = higher value
[2] = human hepatoma cell viability loss – ATP luminescence, cytotoxicity control for P. falciparum antimalarial project, primary screen (AID 2303;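 active means inhibition above 50%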); details: HepG2 viability, 24-48 h, at 10 µM, stronger effect = higher value
[3] = molecular target: L-lactate dehydrogenase (Plasmodium falciparum (isolate CDC / Honduras)) (UniProt Q27743); assay: PfLDH activity inhibition – cell lysate, 3D7 strain, counter-screen for P. falciparum growth inhibition project (AID 2304); details: P. falciparum 3D7 crude extract, LDH APAD/NBT absorbance; at 2 µM; stronger effect = higher value
L-lactate dehydrogenase (Plasmodium falciparum (isolate CDC / Honduras)), sequence (Q27743 whole entry, looked up): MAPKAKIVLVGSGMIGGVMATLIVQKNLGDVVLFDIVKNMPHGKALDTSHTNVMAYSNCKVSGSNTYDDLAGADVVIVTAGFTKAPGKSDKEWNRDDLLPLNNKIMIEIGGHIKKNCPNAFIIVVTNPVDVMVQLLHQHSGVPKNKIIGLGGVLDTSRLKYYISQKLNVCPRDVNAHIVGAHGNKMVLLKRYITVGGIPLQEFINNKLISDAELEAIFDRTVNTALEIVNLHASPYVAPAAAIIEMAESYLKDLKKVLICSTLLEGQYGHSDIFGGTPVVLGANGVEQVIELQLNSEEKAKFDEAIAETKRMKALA

[4] = inhibition of 3D7 malaria parasite growth – strain 3D7 (AID 2306); details: P. falciparum 3D7 erythrocytic growth, LDH absorbance, 72 h; at 2 µM; stronger effect = higher value
[5] = molecular target: Calcium-dependent protein kinase 1 (Plasmodium falciparum (isolate 3D7)) (UniProt P62344); assay: PfCDPK1 kinase inhibitors, biochemical, TCAMS library (AID 1159585; cut-off not given, nearly all actives have IC50 up to about 0.98 µM;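 further: inhibitors leave more ATP so luminescence rises with inhibition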); details: recombinant PfCDPK1, Kinase-Glo ATP depletion luminescence
Calcium-dependent protein kinase 1 (Plasmodium falciparum (isolate 3D7)), sequence (P62344 whole entry, looked up): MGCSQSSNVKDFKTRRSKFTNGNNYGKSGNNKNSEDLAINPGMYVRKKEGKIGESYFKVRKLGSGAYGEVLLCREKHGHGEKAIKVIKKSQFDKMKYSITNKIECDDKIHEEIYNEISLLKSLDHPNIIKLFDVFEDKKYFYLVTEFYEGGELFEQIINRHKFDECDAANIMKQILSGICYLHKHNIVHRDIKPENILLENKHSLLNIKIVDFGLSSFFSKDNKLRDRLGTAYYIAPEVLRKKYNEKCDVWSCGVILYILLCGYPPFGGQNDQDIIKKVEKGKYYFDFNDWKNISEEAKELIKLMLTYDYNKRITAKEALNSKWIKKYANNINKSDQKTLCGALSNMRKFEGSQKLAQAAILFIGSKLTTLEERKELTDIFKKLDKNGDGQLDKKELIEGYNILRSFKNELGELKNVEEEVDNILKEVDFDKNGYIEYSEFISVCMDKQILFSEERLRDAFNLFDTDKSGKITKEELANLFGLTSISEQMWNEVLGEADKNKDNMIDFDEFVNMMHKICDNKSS

[6] = molecular target: Plasmodium falciparum protein kinase 6 (PK6, PF3D7_1337100) (UniProt Q8IDW1); assay: PfPK6 kinase inhibitors, biochemical, TCAMS library (AID 1159586); details: recombinant PfPK6, Kinase-Glo ATP depletion luminescence
Plasmodium falciparum protein kinase 6 (PK6, PF3D7_1337100), sequence (Q8IDW1 1-305): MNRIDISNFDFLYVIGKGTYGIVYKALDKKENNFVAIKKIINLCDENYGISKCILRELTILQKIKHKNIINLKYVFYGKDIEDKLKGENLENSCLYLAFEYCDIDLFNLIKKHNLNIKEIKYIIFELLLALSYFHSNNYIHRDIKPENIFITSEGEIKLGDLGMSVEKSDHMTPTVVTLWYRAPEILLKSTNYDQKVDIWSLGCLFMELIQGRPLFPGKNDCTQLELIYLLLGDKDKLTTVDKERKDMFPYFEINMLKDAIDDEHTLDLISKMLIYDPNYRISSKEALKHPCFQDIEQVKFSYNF

[7] = molecular target: Protein kinase 7 (PK7), Plasmodium falciparum 3D7 (PF3D7_0213400) (UniProt Q7YTF7); assay: inhibition of Plasmodium PK7 catalytic activity – biochemical, TCAMS antimalarial set, Kinase-Glo luminescence (AID 1159587); details: recombinant PfPK7, Kinase-Glo ATP depletion luminescence
Protein kinase 7 (PK7), Plasmodium falciparum 3D7 (PF3D7_0213400), sequence (Q7YTF7 1-343): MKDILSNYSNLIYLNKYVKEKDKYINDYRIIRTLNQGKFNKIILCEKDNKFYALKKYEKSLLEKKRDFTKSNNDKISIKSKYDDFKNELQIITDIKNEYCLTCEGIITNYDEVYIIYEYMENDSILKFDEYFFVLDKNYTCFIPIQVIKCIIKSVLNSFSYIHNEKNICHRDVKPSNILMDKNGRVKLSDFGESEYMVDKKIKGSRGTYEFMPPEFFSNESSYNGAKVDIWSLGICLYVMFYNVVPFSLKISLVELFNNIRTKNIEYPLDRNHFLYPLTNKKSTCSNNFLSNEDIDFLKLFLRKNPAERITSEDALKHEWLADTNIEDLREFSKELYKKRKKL

[8] = molecular target: Calcium-dependent protein kinase 4 (Plasmodium falciparum (isolate 3D7)) (UniProt Q8IBS5); assay: PfCDPK4 kinase inhibitors, biochemical, TCAMS library (AID 1159588; cut-off not given, nearly all actives have IC50 up to about 0.91 µM); details: recombinant PfCDPK4, Kinase-Glo ATP depletion luminescence
Calcium-dependent protein kinase 4 (Plasmodium falciparum (isolate 3D7)), sequence (Q8IBS5 whole entry, looked up): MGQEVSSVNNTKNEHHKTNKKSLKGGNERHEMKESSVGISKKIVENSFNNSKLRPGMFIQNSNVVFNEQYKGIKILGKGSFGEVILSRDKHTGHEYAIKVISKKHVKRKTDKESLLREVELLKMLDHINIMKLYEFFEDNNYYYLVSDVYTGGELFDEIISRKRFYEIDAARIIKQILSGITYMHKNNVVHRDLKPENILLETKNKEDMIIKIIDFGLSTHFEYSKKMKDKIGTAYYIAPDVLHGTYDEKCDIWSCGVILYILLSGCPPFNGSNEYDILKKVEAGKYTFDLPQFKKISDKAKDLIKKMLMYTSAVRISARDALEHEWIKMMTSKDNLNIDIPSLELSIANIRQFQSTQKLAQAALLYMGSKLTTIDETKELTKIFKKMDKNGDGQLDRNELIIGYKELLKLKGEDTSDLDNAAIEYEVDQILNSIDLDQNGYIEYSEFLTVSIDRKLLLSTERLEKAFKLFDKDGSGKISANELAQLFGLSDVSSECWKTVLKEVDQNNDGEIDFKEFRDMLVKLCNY

SMILES | growth inhibition [1] | inhibition [2] | inhibition [3] | growth inhibition [4] | outcome [5] | outcome [6] | outcome [7] | outcome [8]
CC(C)CNCc1cccc(-c2cccc(CN(C(=O)Nc3ccccc3)C3CCN(Cc4ccccc4)CC3)c2)c1 | 89% (active) | 31% (inactive) | 3% (inactive) | 102% (active) | inactive | inactive | inactive | inactive
COc1cc(NCCCNC(=O)c2cn(Cc3ccccc3)c3ccccc23)nc2ccccc12 | 66% (active) | 13% (inactive) | 0% (inactive) | 101% (active) | inactive | inactive | inactive | inactive
O=C(/C=C/c1cccc2ccccc12)NC1CCC(CN2CCC(c3c[nH]c4ccccc34)CC2)CC1 (configuration not stated) | 66% (active) and 72% (active) | 45% (inactive) and 53% (active) | 5% (inactive) and -3% (inactive) | 101% (active) and 100% (active) | inactive | inactive | inactive | inactive
COC(=O)c1ccc(CC(C)NCC(O)c2cccc(Cl)c2Cl)cc1 (configuration not stated) | 98% (active) | -1% (inactive) | -6% (inactive) | 98% (active) | inactive | inactive | inactive | inactive
COC(=O)c1ccc(C[C@@H](C)NC[C@H](O)c2cccc(C(F)(F)F)c2)cc1 | 93% (active) and 87% (active) | 1% (inactive) and -5% (inactive) | -6% (inactive) and -2% (inactive) | 97% (active) | inactive | inactive | inactive | inactive
Cc1ccc(CC(C)NCC(O)c2cccc(Cl)c2)cc1 (configuration not stated) | 64% (active) | -4% (inactive) | -1% (inactive) | 93% (active) | inactive | inactive | inactive | inactive
CC1=C(C(=O)NC2CCC(CN3CCC(c4c[nH]c5ccccc45)CC3)CC2)Cc2ccccc21 (configuration not stated) | 24% (inactive) and 15% (inactive) | 41% (inactive) and 37% (inactive) | 6% (inactive) and 7% (inactive) | 97% (active) and 99% (active) | inactive | inactive | inactive | inactive
COc1ccc(F)cc1-c1csc(N(c2ccc(F)cc2)C2CCNCC2)n1 | -3% (inactive) | 15% (inactive) | -1% (inactive) | 94% (active) | inactive | inactive | inactive | inactive
CC[C@H]1CN2CC[C@@H]1C[C@H]2[C@H](O)c1cc(N2CCSCC2)nc2ccc(OC)cc12 | 98% (active) | 2% (inactive) | 1% (inactive) | 99% (active) | inactive | inactive | inactive | inactive
c1ccc2c(NCCCCCCCCCNc3c4ccccc4nc4ccccc34)c3ccccc3nc2c1 | 95% (active) | 99% (active) | -6% (inactive) | 100% (active) | inactive | inactive | inactive | inactive
COc1ccc2[nH]cc(C3=CCN(C[C@H]4C[C@@H]4C(=O)c4ccccc4)CC3)c2n1 | 93% (active) | 22% (inactive) | -8% (inactive) | 95% (active) | inactive | inactive | inactive | inactive
FC(F)(F)c1ccc(NC(=S)NC2CCC(CN3CCC(c4c[nH]c5ccccc45)CC3)CC2)cc1 (configuration not stated) | 99% (active) and 100% (active) | 65% (active) and 92% (active) | 2% (inactive) and -1% (inactive) | 100% (active) and 101% (active) | inactive | inactive | inactive | inactive
CC(=O)Nc1ccc(OCCN(CC(F)(F)F)c2ccc(C#N)cc2C(F)(F)F)cc1 | 83% (active) | -1% (inactive) | 1% (inactive) | 81% (active) | inactive | inactive | inactive | inactive
Cc1[nH]c2ccccc2c1C1=CCN(CCCCCC23CCCc4cccc(c42)NC3=O)CC1 (configuration not stated) | 91% (active) | 11% (inactive) | 5% (inactive) | 94% (active) | inactive | inactive | inactive | inactive
CC(=O)Nc1ccc2[nH]cc(C3CCN(CC4CCN(C(=O)/C=C/c5ccc(Cl)c(Cl)c5)CC4)CC3)c2c1 | 41% (inactive) | 10% (inactive) | -1% (inactive) | 96% (active) | inactive | inactive | inactive | inactive
Cc1[nH]c2cc(Cl)ccc2c1C1=CCN(CCCCC2(C)C(=O)Nc3ccccc32)CC1 (configuration not stated) | 90% (active) | -3% (inactive) | 0% (inactive) | 94% (active) | inactive | inactive | inactive | inactive
CCN1CC[C@]2(c3cccc(OC)c3)Cc3nc4ccccc4c(-c4ccccc4)c3C[C@H]2C1 | 98% (active) | 0% (inactive) | -4% (inactive) | 99% (active) | inactive | inactive | inactive | inactive
N[C@@H](CCN1CCC(c2cccc(O)c2)CC1)Cc1ccc(F)c(F)c1 | 0% (inactive) | 25% (inactive) | -3% (inactive) | 92% (active) | inactive | inactive | inactive | inactive
N#Cc1c(F)cc(N2CCC(NCC[C@H](N)Cc3ccc(F)c(F)c3)CC2)cc1F | 26% (inactive) | 70% (active) | 4% (inactive) | 102% (active) | inactive | inactive | inactive | inactive
O=P(O)(O)Oc1c(Br)cc(Br)cc1-c1cc(Br)cc(Br)c1O | -2% (inactive) | 10% (inactive) | -4% (inactive) | 97% (active) | inactive | inactive | inactive | inactive

SMILES | growth inhibition [1] | inhibition [2] | inhibition [3] | growth inhibition [4] | outcome [5] | outcome [6] | outcome [7] | outcome [8]
COc1ccc(-c2ccccc2)cc1NC(=S)NC1CCC(CN2CCC(c3c[nH]c4ccccc34)CC2)CC1 (configuration not stated) | 98% (active) and 95% (active) | 51% (active) and 27% (inactive) | -7% (inactive) and -5% (inactive) | 102% (active) and 100% (active) | inactive | inactive | inactive | inactive
Cc1[nH]c2ccccc2c1C1=CCN(CCCCC23CCCc4cccc(c42)NC3=O)CC1 (configuration not stated) | 91% (active) | 9% (inactive) | -4% (inactive) | 95% (active) | inactive | inactive | inactive | inactive
COc1cc(CC(C)NCC(O)c2cccc(C(F)(F)F)c2)ccc1OCc1ccccc1 (configuration not stated) | 71% (active) | 2% (inactive) | 2% (inactive) | 93% (active) | inactive | inactive | inactive | inactive
O=C(/C=C/c1ccc(Cl)c(Cl)c1)N1CCC(CN2CCC(c3c[nH]c4ccc(NS(=O)(=O)c5cccs5)cc34)CC2)CC1 | 100% (active) | 17% (inactive) | -7% (inactive) | 100% (active) | inactive | inactive | inactive | inactive
Oc1cccc(C2CCCN(CCc3c[nH]c4ccccc34)C2)c1 (configuration not stated) | 40% (inactive) | 0% (inactive) | 2% (inactive) | 93% (active) | inactive | inactive | inactive | inactive
COC(=O)c1ccc(CC(C)NCC(O)c2cccc(OC(F)(F)F)c2)cc1 (configuration not stated) | 67% (active) | 2% (inactive) | -2% (inactive) | 98% (active) | inactive | inactive | inactive | inactive
CCCc1ccc2c(c1O)CCC(N(CCC)CCC)C2 (configuration not stated) | 23% (inactive) | -3% (inactive) | 3% (inactive) | 90% (active) | inactive | inactive | inactive | inactive
O=C(c1cc(C(F)(F)F)cc(C(F)(F)F)c1)N1CC[C@H](CCN2CCC3(CC2)C(=O)NCN3c2ccccc2)C[C@H]1Cc1ccc(Cl)c(Cl)c1 | 77% (active) | 19% (inactive) | -4% (inactive) | 100% (active) | inactive | inactive | inactive | inactive
COC(=O)CN(C(=O)/C=C/c1ccc(Cl)c(Cl)c1)C1CCC(CN2CCC(c3c[nH]c4ccccc34)CC2)CC1 (configuration not stated) | 69% (active) | 31% (inactive) | -1% (inactive) | 100% (active) | inactive | inactive | inactive | inactive
COC(=O)c1ccc(CC(C)NCC(O)c2ccc(F)c(Cl)c2)cc1 (configuration not stated) | 78% (active) | -4% (inactive) | -7% (inactive) | 98% (active) | inactive | inactive | inactive | inactive
Cc1[nH]c2ccc(O)cc2c1C1CCN(CC2CCN(C(=O)/C=C/c3ccc(Cl)c(Cl)c3)CC2)CC1 | 99% (active) | 23% (inactive) | -13% (inactive) | 99% (active) | inactive | inactive | inactive | inactive
O=C(NC1CCC(CN2CCC(c3c[nH]c4ccccc34)CC2)CC1)c1ccc(-c2ccccc2[N+](=O)[O-])o1 (configuration not stated) | 34% (inactive) | 24% (inactive) | -2% (inactive) | 100% (active) | inactive | inactive | inactive | inactive
COc1ccc(CC(C)NCC(O)c2cccc(Cl)c2)cc1C (configuration not stated) | 78% (active) | 11% (inactive) | -6% (inactive) | 89% (active) | inactive | inactive | inactive | inactive
Cc1ccc(C)c(N2CCN(Cc3ccccc3O)CC2)c1 | 90% (active) | 11% (inactive) | 5% (inactive) | 100% (active) | inactive | inactive | inactive | inactive
CC1(C)CCCN(C(=O)Cc2ccc3c(c2)CCCC3)C1CN1CC=CC1 (configuration not stated) | 1% (inactive) | -3% (inactive) | -1% (inactive) | 98% (active) | inactive | inactive | inactive | inactive
CC(Cc1ccc(Oc2ccccc2)cc1)NCC(O)c1cccc(C(F)(F)F)c1 (configuration not stated) | 99% (active) | 16% (inactive) | 4% (inactive) | 98% (active) | inactive | inactive | inactive | inactive
CC(C)N(C)C(=O)n1cnc(S(=O)(=O)C2C[C@@H]3CC[C@H]2C3)n1 (some centres not stated) | 96% (active) | 26% (inactive) | 6% (inactive) | 97% (active) | inactive | inactive | inactive | inactive
Cc1[nH]c2ccccc2c1C1=CCN(CCCCC2(C)C(=O)Nc3ccccc32)CC1 (configuration not stated) | 89% (active) | 8% (inactive) | -4% (inactive) | 94% (active) | inactive | inactive | inactive | inactive
COc1ccc(C=CC(=O)NC2CCC(CN3CCC(c4c[nH]c5ccccc45)CC3)CC2)cc1OC (configuration not stated) | 85% (active) and 72% (active) | 15% (inactive) and 14% (inactive) | 1% (inactive) and -1% (inactive) | 100% (active) and 101% (active) | inactive | inactive | inactive | inactive
